# Screening results: PubChem BioAssay, National Center for Advancing Translational Sciences (NCATS)
# GLP-1R agonist: activates the human GLP-1 receptor. HEK293 GLP-1R CRE-luciferase, luminescence, 4-6 h; cells express a hypersensitive GLP-1R form. P43220. 0.007% of 380,000 active. Potency, µM (series often up to 45.6 µM), for inactives: top-dose activation, most hits filed as activators; further: % of control where 0% means no effect
# Target sequence (P43220 whole entry, looked up): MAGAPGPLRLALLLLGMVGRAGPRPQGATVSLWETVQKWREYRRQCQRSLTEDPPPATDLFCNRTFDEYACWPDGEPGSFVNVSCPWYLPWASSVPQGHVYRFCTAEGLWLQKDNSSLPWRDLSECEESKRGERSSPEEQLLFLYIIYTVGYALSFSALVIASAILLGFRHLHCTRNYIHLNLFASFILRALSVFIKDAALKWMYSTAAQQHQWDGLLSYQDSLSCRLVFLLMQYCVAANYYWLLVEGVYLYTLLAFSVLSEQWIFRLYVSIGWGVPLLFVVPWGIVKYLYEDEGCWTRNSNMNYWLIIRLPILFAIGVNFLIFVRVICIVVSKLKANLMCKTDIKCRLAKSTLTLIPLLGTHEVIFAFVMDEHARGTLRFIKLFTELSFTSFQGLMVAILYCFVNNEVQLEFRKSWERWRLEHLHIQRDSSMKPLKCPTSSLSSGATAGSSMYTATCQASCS
# HEK293 tox: cytotoxicity counter-screen for GLP-1 receptor inverse agonists | HEK293 cAMP-luciferase reporter cells, luminescence, 24 h | Potency, µM (highest dose often 38.3 µM), inactives show at the top dose activity change, negative = inhibition, usual class: inhibitors | 0.13% of 410,000 active;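 further: loss of luciferase light is scored as toxicity; on the % scale 0 is the no-effect control and ±100 the full control effect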
#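 1536-well qHTS counterscreen of the MLSMR; 200 cells/uL, 12 h pre-incubation, 23 nL cpd, 24 h at 37 deg C 5% CO2, luciferase detection reagent, 12 min RT, luminescence. Inhibition = undesired.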
# GLP-1R inv ag: inverse agonists of human GLP-1 receptor; P43220; HEK293 GLP-1R CRE-luciferase, luminescence, 24 h; GLP-1R form is constitutively active; Potency, µM (series often up to 38.3 µM), for the others: top-dose activity change, negative = inhibition, most hits filed as inhibitors; 1.6% of 410,000 active; AID 624417; further: on the % scale 0 is the no-effect control and ±100 the full control effect; nearly all actives have a fitted effect of over 55% in size
#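 Assay principle: reduced luminescence from a cAMP-responsive reporter in HEK293 cells co-expressing a constitutively active GLP-1R. Conditions: 24 hr compound incubation, 37 deg C, 5% CO2.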
# * marks the source's active call; other numbers are inactive results; ? = inconclusive; nt = no result given; [ ] = another dose, or the depositor's remark. Most compounds without a hit are left out; they make up all but 1.7% or so of the library. The call rests on the fitted dose curve; in most records, active means well fitted curve in the direction sought with a large enough effect; inconclusive means small, poorly fitted or top-dose-only effect, or another doubt; inactive means no such curve, though single readings can be large; an effect the other way counts as inactive or inconclusive. Potency means the concentration at half of the fitted maximal effect.
SMILES,GLP-1R agonist,HEK293 tox,GLP-1R inv ag
CC(C)c1ccc(NC(=O)c2cc(S(=O)(=O)NCCC3=CCCCC3)ccc2F)cc1,nt,-6%,?
COc1ccccc1N(CCC#N)C(=O)COC(=O)CCC(=O)c1ccc(F)cc1,1%,5%,2%
CC1C(=O)C(C)C(c2ccc(Br)cc2)NC1c1ccc(Br)cc1 (stereo not given),-2%,-14%,-18%
CN1CCN(c2cc(N3CCN(C(=O)c4ccco4)CC3)c3c4c(onc24)-c2ccccc2C3=O)CC1,10%,?,?
O=C(Cn1cnc2c(NCc3ccccc3)ncnc21)N1CCN(c2ccccn2)CC1,6%,4%,11%
COC(=O)C1=C(C)NC(C)=C(C(=O)O[C@H]2CCN(Cc3ccccc3)C2)C1c1cccc([N+](=O)[O-])c1 (stereo not given in full),-4%,nt,nt
Cc1ccccc1CN1CCN(C(=O)c2ccc(F)cc2)CC1,-3%,-8%,-26%
O=[N+]([O-])c1ccc(/C=C/c2ccc3cccc(O)c3n2)cc1,-1%,-55%,3%
CCOc1ccc(NC(=O)CC2Nc3cccc4cccc(c34)NC2=O)cc1 (stereo not given),nt,1%,-11%
CC(C)(C)c1ccc(S(=O)(=O)N2CCN(C3CCCC3)CC2)cc1,6%,4%,10%
COc1ccccc1NC(=O)c1cc(S(=O)(=O)N(C)C2CCCCC2)ccc1F,nt,-3%,?
O=C(CSc1nnnn1C1CCCCC1)Nc1cccc(NC(=O)c2ccco2)c1,0%,-11%,7.1µM*
O=C(NNC(=O)c1ccccc1OCc1ccc(F)cc1)c1ccncc1,8%,2%,1%
OC[C@@H]1CN(Cc2ccc(F)cc2)C[C@H](n2cnc3c(Nc4ccccc4)ncnc32)O1,0%,1%,-15%
OCCc1ccc(NCCc2cccs2)cc1,21%,2%,24%
O=C(Nc1ccccc1)N(Cc1ccc(Cl)cc1)CC(O)C(F)(F)F (stereo not given),12%,-19%,10µM*
O=C(CSc1ccccc1)Nc1ccc(-c2nc3ccccc3[nH]2)cc1,-1%,-33%,?
CCOc1ncccc1C(=O)OCc1ccc(Cl)cc1,8%,0%,22%
COc1ccc(OCc2cc(C(=O)NCC3CCOCC3)no2)c(Cl)c1,16%,-9%,-22%
O=C(CCC(=O)N1CCN(c2ccc(F)cc2)CC1)c1ccc(Cl)cc1,1%,-2%,?
CC(=O)c1ccc(OCc2cc(C(=O)N(C)Cc3ccccn3)no2)cc1,-9%,4%,10%
CC1CCc2nc3ccccc3c(C(=O)OCC(=O)NC3CCS(=O)(=O)C3)c2C1 (stereo not given),13%,6%,12%
Cc1cc(C(=O)NNC2CC(=O)N(c3ccc4ccccc4c3)C2=O)c(C)o1 (stereo not given),-1%,3%[0.307 µM],6%[0.307 µM]
COc1ccc(-c2ccc(NC(=O)c3ccco3)cc2)nn1,-1%,17%,7.1µM*
COc1cc(O)c(CC=C(C)C)c(O)c1C(=O)CCc1ccc(O)cc1,6%,?,2.5µM*
SMILES,GLP-1R agonist,HEK293 tox,GLP-1R inv ag
Cc1c(Cl)cccc1NS(=O)(=O)c1ccc2[nH]cc(C(=O)NC3CCCC3)c(=O)c2c1,nt,-22%,?
CC1CCN(c2ccc(-c3cccc(NC(=O)c4ccco4)c3)nn2)CC1,13%,-15%,11µM*
CCCn1c(=O)sc2cc(NC(=O)c3ccc(OC)c(Br)c3)ccc21,1%,-31%,10µM*
COc1ccc(CCNC(=O)C(=O)NCC(c2ccc3c(c2)OCO3)N2CCOCC2)cc1OC (stereo not given),nt,9%,4%
NCCNCCN,-2%,nt,nt
COc1ccc(-c2nc3ccccc3c(=O)[nH]2)cc1,1%,-18%,-27%
Cc1cc(C)cc(-n2c(C)nc3cc(C(=O)NCc4ccccc4Cl)ccc32)c1,nt,?,11µM*
COc1ccc(CC2(C)OC(c3ccc([N+](=O)[O-])cc3)=NN2C(C)=O)cc1 (stereo not given),0%,9%,?
CCOC(=O)c1cc(-c2ccccc2)sc1NC(=O)C(C)N1C(=O)NC(C)(c2ccc(Cl)cc2)C1=O (stereo not given),-5%,6%,5.6µM*
CCOc1ncccc1C(=O)OCc1ccc(C(=O)OC)cc1,11µM*,?,7%
Cc1ccc(C)c(OCC(O)CN2CCc3ccccc3C2)c1C (stereo not given),19%,-1%,8.9µM*
O=C(O)COCC(=O)N1CCc2c([nH]c3ccccc23)C1C(F)(F)F (stereo not given),-2%,-3%,26%
CCN(CC)CCNC(=O)c1cc2c(=O)n(C)c3cc(Cl)ccc3c2s1,3%,16%,-14%
CSc1ccc(/C=N/n2c(COc3ccccc3)n[nH]c2=S)cc1,5%,-7%,1%
O=C(c1ccc(-c2nc3ccccc3s2)s1)N1CCOCC1,-5%,1%,1.3µM*
CCCCC(=O)OC1=C(C(=O)c2ccccc2)N(CCC)S(=O)(=O)c2ccccc21,nt,-25%,11µM*
CCN(c1ccc(Cl)cc1)S(=O)(=O)c1nnc(NC(=O)C2CCCCC2)s1,nt,-6%,-19%
CCCS(=O)(=O)N1CC(=O)N(c2ccccc2C)C(C)(C(=O)NC2CCCCC2)C1 (stereo not given),nt,-3%,12%
CCOC(=O)C1(C)CCCN(C(=O)c2ccc(OC)cc2)C1 (stereo not given),?,8%,18%
COc1ccc(S(=O)(=O)N2CCCCC2)cc1NCC(=O)Nc1ccc(C)cc1,20%,-18%,8.9µM*
COc1ccc(-c2sc3ccc(OC)cc3c2-c2ccc(OCCN3CCOCC3)cc2)cc1,-2%,8%,10µM*
COc1ccc2c(=O)c(-c3ccc(C)cc3)c(-c3ccccc3)oc2c1,-3%,4%,7.9µM*
COc1ccccc1N1CCN(CCN(C(=O)C2CCCCC2)c2ccccn2)CC1,5%,-1%,-20%
CCOc1ccc(-c2cc(C(=O)N3CCN(c4cccc(C)c4)C(C)C3)c3ccccc3n2)cc1 (stereo not given),nt,-15%,5µM*
CCC(=O)N1CCc2cc(Br)cc(S(=O)(=O)CCC(=O)NCc3ccccc3)c21,nt,-9%,3%
SMILES,GLP-1R agonist,HEK293 tox,GLP-1R inv ag
NC(=S)N/N=C1\CC(c2ccc3c(c2)OCCCO3)Oc2ccc(F)cc21 (stereo not given),24%,?,13µM*
COc1ccc(N2CCN(C(=O)CS(=O)(=O)c3cccc4nsnc34)CC2)cc1,5%,17%,12%
COCCNC(=S)N/N=C(\C)c1ccc(O)cc1,5%,?,-21%
CCOC(=O)C1(Nc2nccs2)Sc2ccccc2NC1=O (stereo not given),-6%,?,?
CCN(C(=O)Cn1nnc2sc(-c3ccccc3)cc2c1=O)c1cccc(C)c1,nt,4%,6%
CC(C)N(Cc1nc(-c2ccc(Cl)cc2)no1)C(=O)c1ccc(C(C)(C)C)cc1,-3%,8%,-7%
